Laboratory results reported in PubChem BioAssay (EPA / NIEHS).
More than one record can exist for a structure, and the calls need not agree. Calls of active or inactive are those of the source. The calls were made as follows: active = hit-call score of the fitted dose curve at least 0.9, where 1 is the maximum; inactive = score below 0.9.

What was measured:
[1] = CCTE_Shafer_MEA_acute_burst_duration_mean: CCTE's Neural Acute Assay for Mean Burst Duration, Shafer Lab (AID 2284014);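 also: hits are decreases in mean burst duration relative to DMSO controls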
Procedure, shortened: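 Rat cortical cultures, DIV 13/15; 40 min baseline, then 40 min with compound (0.03-40 uM), 37 C. Spikes: 300-5000 Hz band-pass, 8x rms threshold. Read-out: % change in mean single-electrode burst duration, DMSO-referenced, loss direction.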

[2] = CCTE_Shafer_MEA_acute_per_burst_spike_number_mean: CCTE's Neural Acute Assay for Average Number of Spikes Per Burst, Shafer Lab (AID 2284015);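 also: hits are decreases in mean spikes per burst versus baseline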
Procedure, shortened: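 Read-out: percent change in mean spikes per burst, each well's post-exposure 40-min recording versus its own 40-min baseline. Rat cortical cultures, DIV 13 or 15, compounds 0.03-40 uM; DMSO is negative control, loss-of-signal fitting.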

[3] = CCTE_Shafer_MEA_acute_interburst_interval_mean: CCTE's Neural Acute Assay for Mean Interburst Interval, Shafer Lab (AID 2284016);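 also: percent change of mean interburst interval versus each well's own pre-dose baseline; curves fitted for decrease in interburst interval relative to DMSO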
Procedure, shortened: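 Rat cortical cultures, DIV 13/15; 20 min equilibration, 40 min baseline, compound 0.03-40 uM, 40 min re-recording, 37 C. Spikes detected at 8x rms noise (300-5000 Hz band-pass). Endpoint: % change in interburst interval, fitted in loss direction vs DMSO.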

[4] = CCTE_Shafer_MEA_acute_burst_percentage_mean: CCTE's Neural Acute Assay for Percentage of Spikes in a Burst, Shafer Lab (AID 2284017);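 as to AC50: curve fitted for loss of signal so potency reflects decreased burst percentage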
Procedure, shortened: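 Rat cortical cultures, DIV 13/15, 37 C. Spikes detected at 8x rms noise (300-5000 Hz band-pass). Burst spikes/total spikes averaged across electrodes per well; % change post- vs pre-treatment (40 min each), loss-of-signal fit vs DMSO.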

[5] = CCTE_Shafer_MEA_acute_burst_percentage_std: CCTE's Neural Acute Assay for Standard Deviation of Burst Percentage, Shafer Lab (AID 2284018);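 also: fitted in the negative direction so actives lower burst percentage SD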
Procedure, shortened: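 Rat primary cortical neurons on 48-well MEAs, DIV 13 or 15, 37 C. 40-min baseline then 40-min recording with compound (0.03-40 uM); well-level SD of per-electrode burst spike percentage, expressed as percent change from baseline.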

[6] = CCTE_Shafer_MEA_acute_per_network_burst_spike_number_std: CCTE's Neural Acute Assay for Standard Deviation of Number of Spikes in a Network Burst, Shafer Lab (AID 2284020);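 also: fitted for decrease in spike-number SD versus DMSO so actives lower it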
Procedure, shortened: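 Rat cortical cultures, DIV 13/15, 37 C; 20-min stabilisation, 40-min baseline, compound 0.03-40 uM, 40-min re-record. Spikes detected at 8x rms noise (300-5000 Hz band-pass). Readout: % change from baseline in per-burst spike-number SD.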

[7] = CCTE_Shafer_MEA_acute_per_network_burst_electrodes_number_mean: CCTE's Neural Acute Assay for Mean Number of Electrodes in a Network Burst, Shafer Lab (AID 2284021);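 also: curves fitted for decreases only so hits reduce electrodes per burst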
Procedure, shortened: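 Percent change from baseline was computed as mean electrode count per network burst, comparing 40 min recordings before and during compound (0.03-40 uM) exposure. Cultures were rat cortical neurons at DIV 13 or 15, recorded on MEAs at 37 C with an adaptive 8x rms threshold.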

[8] = CCTE_Shafer_MEA_acute_network_burst_percentage: CCTE's Neural Acute Assay for Percentage of Network Bursts, Shafer Lab (AID 2284022);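 also: curves fitted for loss so actives lower network burst percentage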
Procedure, shortened: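 Network burst percentage (spikes in network bursts divided by total spikes) recorded at 37 C over 40 min baseline and 40 min after compound, 0.03-40 uM, in rat cortical cultures at DIV 13 or 15. Analysed as percent change from baseline versus DMSO.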

[9] = CCTE_Shafer_MEA_acute_cross_correlation_area: CCTE's Neural Acute Assay for Area of Cross Correlation, Shafer Lab (AID 2284024);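 also: area under pooled inter-electrode spike cross-correlation near zero lag as percent change from own baseline; curves fitted for loss of cross-correlation area so actives lower synchrony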
Procedure, shortened: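 Percent change in well-wide cross-correlation area (window around zero lag) between 40 min baseline and 40 min post-compound recordings, 37 C; rat cortical cultures on MEA at DIV 13 or 15, dosed 0.03-40 uM, wells needing >/= 10 active electrodes.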

[10] = CCTE_Shafer_MEA_acute_cross_correlation_HWHM: CCTE's Neural Acute Assay for Cross Correlation at Half Width at Half Maximum, Shafer Lab (AID 2284026);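 also: percent change per well from pre-dose baseline in spike cross-correlogram half width; hits are a decrease in cross-correlogram half width relative to DMSO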;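 as to outcome: spontaneous network firing of rat primary cortical neurons on multiwell microelectrode arrays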
Procedure, shortened: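 Per-well percent change in cross-correlogram half width at half maximum, derived from 40-min recordings before and after compound (0.03-40 uM) at 37 C. Cultures were rat cortical neurons, DIV 13 or 15, with adaptive spike detection at 8x rms.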

Compound | outcome [1] | outcome [2] | outcome [3] | outcome [4] | outcome [5] | outcome [6] | outcome [7] | outcome [8] | outcome [9] | outcome [10] | AC50 [1] | AC50 [2] | AC50 [5] | AC50 [4] | AC50 [3] | AC50 [10] | AC50 [9] | AC50 [7] | AC50 [8] | AC50 [6]
O=C(O)CCN(C1(C(=O)NO)CCCC1)S(=O)(=O)c1ccc(Oc2ccc(F)cc2)cc1 | inactive | inactive | inactive | inactive | inactive | inactive | inactive | inactive | inactive | inactive | – | – | – | – | – | – | – | – | – | –
CCCCC(CC)COC(=O)CCCCCCCCC(=O)OCC(CC)CCCC (stereo not drawn) | inactive | inactive | inactive | inactive | inactive | inactive | inactive | inactive | inactive | inactive | – | – | – | – | – | – | – | – | – | –
Cn1c(=O)c2c(ncn2C)n(C)c1=O | – | – | inactive | inactive | – | inactive | inactive | inactive | inactive | inactive | 30.8 µM (active) | 31.8 µM (active) | 20 µM (active) | – | – | – | – | – | – | –
CCOC(=O)c1ccc(C2CCC(NC[C@H](O)COc3ccc(O)c(NS(C)(=O)=O)c3)CC2)cc1 (stereo partly drawn) | inactive | inactive | inactive | – | inactive | inactive | inactive | inactive | inactive | inactive | – | – | – | 30.2 µM (active) | – | – | – | – | – | –
O=P(OC(CCl)CCl)(OC(CCl)CCl)OC(CCl)CCl | inactive | inactive | inactive | inactive | inactive | inactive | inactive | inactive | inactive | inactive | – | – | 31.6 µM (active) | 23.1 µM (active) | 24 µM (active) | 23.5 µM (active) | – | – | – | –
CC[C@H]1CC[C@H](NCc2cc3c(cc2OC)[C@H]2C[C@H]2C(=O)N3C)[C@H](c2ccccc2)N1 | inactive | inactive | – | – | inactive | inactive | inactive | inactive | inactive | – | – | – | – | 30.9 µM (active) | 7.83 µM (active) | 20 µM (active) | – | – | – | –
CC(C)=CCCC(C)=CC=O | inactive | inactive | inactive | inactive | inactive | inactive | inactive | inactive | inactive | inactive | – | – | – | – | – | – | – | – | – | –
COc1cccc(-c2ccc(/C=C\CN3CCCCCC3)cc2Cl)c1 | inactive | inactive | inactive | – | inactive | inactive | inactive | inactive | – | inactive | – | – | – | 1.34 µM (active) | – | – | 3.7 µM (active) | – | – | –
Cc1[nH]cnc1C[C@H]1CCc2c(C)c3ccccc3n2C1=O | inactive | inactive | inactive | – | inactive | inactive | – | – | inactive | – | – | – | – | 9 µM (active) | – | 30.7 µM (active) | – | 17.8 µM (active) | 24.2 µM (active) | –
CCC(C)(C)C(=O)O[C@H]1C[C@@H](C)C=C2C=C[C@H](C)[C@H](CC[C@@H]3C[C@@H](O)CC(=O)O3)[C@H]21 | inactive | inactive | inactive | inactive | inactive | inactive | inactive | inactive | inactive | inactive | – | – | – | – | – | – | – | – | – | –
CCCCCCc1ccc(O)cc1O | inactive | – | – | – | – | – | – | inactive | inactive | – | – | 20 µM (active) | 27.8 µM (active) | 15 µM (active) | 30.1 µM (active) | 20 µM (active) | – | 8.5 µM (active) | – | 15.9 µM (active)
COc1ccc2sc(C(=O)Nc3nnn[nH]3)c(OC(C)C)c2c1 | inactive | inactive | inactive | inactive | inactive | inactive | inactive | inactive | inactive | inactive | – | – | – | – | – | – | – | – | – | –
On1ccccc1=S | inactive | inactive | inactive | inactive | inactive | inactive | inactive | inactive | inactive | inactive | – | – | – | – | – | – | – | – | – | –
CCCN(C1CCN(C(=O)C2CCNCC2)CC1)[C@@H]1CCc2ccc(OC)cc2C1 | inactive | inactive | inactive | – | – | inactive | – | – | inactive | inactive | – | – | 33.1 µM (active) | 11.3 µM (active) | – | – | – | 5 µM (active) | 7.55 µM (active) | –
O=C(O)c1cc(N=Nc2ccc(S(=O)(=O)Nc3ccccn3)cc2)ccc1O | inactive | inactive | inactive | inactive | inactive | inactive | inactive | inactive | inactive | inactive | – | – | – | – | – | – | – | – | – | –
CC[C@H]1OC(=O)[C@H](C)[C@@H](O[C@H]2C[C@@](C)(OC)[C@@H](O)[C@H](C)O2)[C@H](C)[C@@H](O[C@@H]2O[C@H](C)C[C@H](N(C)C)[C@H]2O)[C@](C)(O)C[C@@H](C)C(=O)[C@H](C)[C@@H](O)[C@]1(C)O | inactive | inactive | inactive | inactive | inactive | inactive | inactive | inactive | inactive | inactive | – | – | – | – | – | – | – | – | – | –
Cn1cnc([N+](=O)[O-])c1Sc1ncnc2nc[nH]c12 | inactive | inactive | inactive | inactive | inactive | inactive | inactive | inactive | inactive | inactive | – | – | – | – | – | – | – | – | – | –
CCCCCCCCCCCCc1ccccc1 | inactive | inactive | – | inactive | inactive | inactive | inactive | inactive | inactive | inactive | – | – | – | – | – | – | – | – | – | –
